PubChem BioAssay (NCI)
This is part of a sample that, as a whole, favours compounds with a hit. Of some 83,000 tested, about 20% had one in any assay.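 Cells were grown in 96-well plates and exposed to the test compound at a single concentration for 48 hours; results are reported as percent growth, with values below 10 considered active.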

How the values were obtained:
Test in all cases: NCI-60 one-dose screen, 48 h (100 = growth as untreated, 0 = no growth, -100 = all killed)
Settings in all cases: 10 µM unless noted
NCI-H226 lung = tested on: NCI-H226 lung
NCI-H322M lung = tested on: NCI-H322M lung
HOP-62 NSCLC = tested on: HOP-62 NSCLC
NCI-H460 lung = tested on: NCI-H460 lung
HOP-92 NSCLC = tested on: HOP-92 NSCLC
NCI-H522 lung = tested on: NCI-H522 lung
A549/ATCC NSCLC = tested on: A549/ATCC NSCLC
786-0 renal = tested on: 786-0 renal
COLO 205 colon = tested on: COLO 205 colon
DU-145 prostate = tested on: DU-145 prostate
K-562 leukemia = tested on: K-562 leukemia
MALME-3M melanoma = tested on: MALME-3M melanoma
MDA-MB-231 breast = tested on: MDA-MB-231 breast
RXF 393 renal = tested on: RXF 393 renal
SF-268 CNS = tested on: SF-268 CNS
SF-295 CNS = tested on: SF-295 CNS
UACC-257 melanoma = tested on: UACC-257 melanoma
M14 melanoma = tested on: M14 melanoma
SF-539 CNS = tested on: SF-539 CNS

Measured: growth

NC(=S)N/N=C/c1ccc(OC(=O)COc2ccccc2)cn1
inactive: NCI-H226 lung 92% | NCI-H322M lung 54% | HOP-62 NSCLC 57.9% | NCI-H460 lung 83.5% | HOP-92 NSCLC 63.8% | NCI-H522 lung 58% | A549/ATCC NSCLC 107% | 786-0 renal 22% | COLO 205 colon 85.9% | DU-145 prostate 26.1% | K-562 leukemia 53.4% | MALME-3M melanoma 52.2% | MDA-MB-231 breast 60% | RXF 393 renal 72.2% | SF-268 CNS 30.7% | SF-295 CNS 111% | UACC-257 melanoma 90.6% | M14 melanoma 15%

Cc1cc(C(=O)NN)c(C#N)c(=O)[nH]1
inactive: NCI-H226 lung 99.1% | NCI-H322M lung 110% | HOP-62 NSCLC 97% | NCI-H460 lung 97.2% | HOP-92 NSCLC 87.2% | NCI-H522 lung 89.8% | A549/ATCC NSCLC 101% | 786-0 renal 107% | COLO 205 colon 94.1% | DU-145 prostate 106% | K-562 leukemia 116% | MALME-3M melanoma 103% | MDA-MB-231 breast 106% | RXF 393 renal 99.5% | SF-268 CNS 116% | SF-295 CNS 127% | SF-539 CNS 87.7% | UACC-257 melanoma 95.4% | M14 melanoma 100%

S=C=Nc1ccc2ccccc2c1
inactive: NCI-H226 lung 101% | NCI-H322M lung 109% | HOP-62 NSCLC 98.3% | NCI-H460 lung 105% | NCI-H522 lung 97.3% | A549/ATCC NSCLC 100% | COLO 205 colon 111% | DU-145 prostate 107% | K-562 leukemia 96% | MALME-3M melanoma 102% | MDA-MB-231 breast 117% | RXF 393 renal 110% | SF-268 CNS 108% | SF-295 CNS 108% | SF-539 CNS 99.9% | UACC-257 melanoma 99.7% | M14 melanoma 103%

Cc1cccc2ccccc12
inactive: NCI-H226 lung 97% | NCI-H322M lung 103% | HOP-62 NSCLC 102% | NCI-H460 lung 104% | HOP-92 NSCLC 100% | NCI-H522 lung 97.3% | A549/ATCC NSCLC 96.9% | 786-0 renal 97.9% | COLO 205 colon 117% | DU-145 prostate 114% | MALME-3M melanoma 103% | MDA-MB-231 breast 101% | RXF 393 renal 111% | SF-268 CNS 102% | SF-295 CNS 97.4% | SF-539 CNS 89.8% | UACC-257 melanoma 101% | M14 melanoma 97.7%
